Compounds with a hit are over-represented: about 3.5% of the library has one in this group of screens.
Mtb UGM inh: Mtb UDP-galactopyranose mutase inhibition; P9WIQ1; purified UGM, fluorescence polarization probe displacement; inhibition, % at 10 µM; 0.06% of 320,000 active; in the data active means inhibition above about 10%, passing the limit was not always enough
GDH-TPI counter: GDH-TPI coupled enzyme inhibition counter-screen | GDH-TPI coupled enzyme counterscreen, NADH absorbance | inhibition, % at 4.8 µM | 1.2% of 360,000 active; in the data active means inhibition above about 30%;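 further: 0% = DMSO wells and 100% = wells lacking the enzyme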
Mtb hypoxia rep: reduces hypoxia-regulated biosensor signal in M. tuberculosis. M. tuberculosis hypoxia-regulated fluorescent reporter, fluorescence. fluorescence inhibition, % (test concentration not listed). 0.1% of 300,000 active; in the data active means fluorescence inhibition mostly above about 23%, no sharp cut-off; inactive means mostly below about 17%
FadD28 binding: inhibitors of Mycobacterium tuberculosis FadD28 bisubstrate binding; FadD28 bisubstrate probe binding, fluorescence polarization; inhibition, % at 12.5 µM; 0.22% of 360,000 active; AID 588549; in the data active means inhibition above about 8.5%, passing the limit was not always enough
Rv3671c protease: inhibitors of M. tuberculosis serine protease Rv3671c | P9WHR9 | inhibition, % at 5.96 µM | 0.048% of 320,000 active | AID 2606; in the data active means inhibition above about 38%;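 further: extracellular domain of Rv3671c used as enzyme; 0% = enzyme with DMSO and 100% = no enzyme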
FBA Mtb inh: Mtb fructose-bisphosphate aldolase inhibition; P9WQA3; purified M. tuberculosis FBA, fluorescence read-out; inhibition, % at 1 µM; 2.3% of 360,000 active; in the data active means inhibition above about 27%;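 further: 0% = vehicle and 100% = reference inhibitor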
Target sequence (P9WQA3 whole entry, looked up): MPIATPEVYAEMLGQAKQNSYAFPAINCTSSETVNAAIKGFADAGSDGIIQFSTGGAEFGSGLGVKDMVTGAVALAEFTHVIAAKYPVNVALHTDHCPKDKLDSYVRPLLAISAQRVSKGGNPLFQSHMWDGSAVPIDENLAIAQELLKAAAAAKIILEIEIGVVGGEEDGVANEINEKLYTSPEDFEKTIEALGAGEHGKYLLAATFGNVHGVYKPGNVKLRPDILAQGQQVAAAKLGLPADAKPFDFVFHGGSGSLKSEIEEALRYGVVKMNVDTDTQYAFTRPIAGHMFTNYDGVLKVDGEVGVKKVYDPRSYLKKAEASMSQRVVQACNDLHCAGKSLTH
* = called active by the depositor; i = inactive; . = not tested or not shown; + = active, no number.

SMILES | Mtb UGM inh | GDH-TPI counter | Mtb hypoxia rep | FadD28 binding | Rv3671c protease | FBA Mtb inh
Cc1ccc(NC(=O)CN2C(=O)S/C(=C\c3cc(C)n(-c4ccc(C(=O)O)cc4)c3C)C2=O)cc1 | -1 | 17 | -7 | 60* | -4 | 0
O=C(CN1CCN(Cc2ccccc2Cl)CC1)NN=Cc1cccs1 | . | . | -1 | . | . | .
CC(C)n1cc(/C=N/Nc2ccc(C(=O)O)cc2)c2ccccc21 | -2 | 17 | . | 22* | 0 | 6
COc1ccc(S(=O)(=O)NN=Cc2ccc3c(c2)OCO3)cc1 | . | . | -7 | . | . | .
CC(C)CCN1C(=O)c2cccc3c(N)ccc(c23)C1=O | 18* | -2 | . | 0 | 6 | -4
COc1cc(OCc2ccccc2)c(C(=O)/C=C/c2ccc3c(c2)OCO3)c(OC)c1OC | 5 | 50* | 1 | -1 | -5 | 2
O=C(O)CC1c2cc(C(F)(F)F)ccc2S(=O)(=O)N1C1CCCC1 (configuration not stated) | . | . | -2 | . | . | .
COc1ccc(C=NN2CCN(C3c4ccccc4-c4ccccc43)CC2)cc1OC | . | . | 2 | . | . | .
COc1ccc(/C=N/NC2=NS(=O)(=O)c3ccccc32)cc1 | -5 | 44* | . | 0 | -3 | 0
CCc1nc(N2CCOCC2)c(C#N)c2c1COC(C)(C)C2 | -2 | 10 | 5 | 3 | -7 | 46*
O=C(N/N=C/c1sc(=O)n(-c2ccccc2)c1Cl)c1ccccc1 | -5 | 31* | . | -1 | -5 | -4
Oc1ccc(/C=N/Nc2cc(N3CCOCC3)nc(N3CCOCC3)n2)cc1 | 1 | 58* | . | -2 | -11 | 2
CCn1c2ccccc2c2cc(C=NNC(=O)c3ccncc3)ccc21 | . | . | 14 | . | . | .
O=c1/c(=C\c2cc([N+](=O)[O-])cc([N+](=O)[O-])c2O)sc2nc3ccccc3n12 | 3 | 12 | . | 23* | 0 | -14
O=C(COc1ccccc1[N+](=O)[O-])NN=Cc1cccc(OC(=O)c2ccc3c(c2)OCO3)c1 | . | . | 6 | . | . | .
CCN(C(=O)COC(=O)c1ccc(O)cc1)c1cccc2ccccc12 | 3 | 1 | 5 | -4 | 4 | 0
COc1cc(/C=N/NC(=O)c2nc(-c3ccccc3)n(-c3ccccc3)n2)ccc1O | 2 | 30 | . | 0 | 12 | -1
CCCn1c(=N)c(C(=O)NC2CCCC2)cc2c(=O)n3cccc(C)c3nc21 | -1 | 7 | -1 | 0 | -6 | +
CC(=NNC(=O)Nc1ccccc1)c1ccccc1 | . | . | 0 | . | . | .
CCCC(=O)Nc1cccc(-c2cn3cccnc3n2)c1 | -2 | 30 | -8 | -1 | 3 | 189*
CC(=NOC(=O)c1ccc(C)cc1)c1c(C)nc2cc(C)ccn12 | . | . | 11 | . | . | .
Cc1cccc(C)c1NC(=O)/C(C#N)=C/c1cccs1 | -2 | 42* | . | 0 | -1 | 3
CC1(C)Cc2c(C#N)c(SCc3ccccc3)nc(N3CCOCC3)c2CO1 | -1 | 75* | 5 | 0 | -10 | -6
COc1cc(/C=C2\C(=O)N(c3ccc(NC(C)=O)cc3)N=C2c2ccccc2)ccc1O | 5 | 14 | 6 | 1 | -71 | -4
NC(=S)N/N=C1\CC(c2ccc3c(c2)OCCCO3)Oc2ccc(F)cc21 (configuration not stated) | 0 | 45* | . | -6 | -9 | 0
SMILES | Mtb UGM inh | GDH-TPI counter | Mtb hypoxia rep | FadD28 binding | Rv3671c protease | FBA Mtb inh
COC(=O)c1ccccc1N/C=C1\CCc2c(c(C)nn2-c2ccccn2)C1=O | 0 | 32* | . | 0 | -10 | 9
COc1ccc(C2CC(=O)C=C(C=Cc3ccccc3)C2)cc1OC (configuration not stated) | . | . | 3 | . | . | .
CSC[C@H](NC(=O)COc1cc2c(c3oc(=O)c(C)c(C)c13)CCC(C)(C)O2)C(=O)O | -1 | 15 | 3 | -3 | 6 | +
CCN1C(=O)CSc2ccc(C(=O)NCc3ccccc3)cc21 | -2 | -2 | 5 | 1 | -6 | 3
CCOc1ccccc1-c1c2cc(O)c(=O)cc-2oc2cc(O)c(O)cc12 | . | 3 | 37* | 131* | . | -7
CC(=O)Oc1c(C)c(C)c2c(c1C)CC[C@@](C)(CCCC(C)CCCC(C)CCCC(C)C)O2 (some centres not stated) | . | . | -5 | . | . | .
N#Cc1c(N2CCCC2)nc(N)c2c(N)nc(N3CCCC3)cc12 | -1 | 21 | 7 | 5 | -222 | 18
O=c1cc(CN2CCCC2)c2c(ccc3ccccc32)o1 | . | . | . | -1 | . | 13
O=C(CNS(=O)(=O)c1cccs1)N1CCN(c2ccccn2)CC1 | -2 | 8 | . | -1 | 6 | 87*
O=C(NCCN1C(=O)S/C(=C\c2ccc(Cl)cc2)C1=O)C1=COCCO1 | -1 | -1 | -4 | -3 | -1 | 0
CCOc1cc(C=NNc2nc(N3CCCCC3)nc(N3CCCCC3)n2)ccc1OC(=O)c1ccco1 | . | . | 9 | . | . | .
Cc1cc(C(=O)N/N=C/C=C/c2ccccc2)c(C)o1 | -1 | 32* | . | -1 | 1 | -2
CC(=NNC(=O)c1cccc(O)c1)c1ccc(NC(=O)Cc2ccccc2)cc1 | . | . | -2 | . | . | .
COc1ccc(C=NNC(=O)CN2CCSCC2)cc1C | . | . | 3 | . | . | .
COc1ccccc1C1C(=C(O)c2ccc(C)cc2)C(=O)C(=O)N1CC(C)O (configuration not stated) | . | . | 6 | . | . | .
O=C(Nc1ccc2oc(-c3cccnc3)nc2c1)c1cc2ccccc2o1 | 0 | 15 | . | -1 | -6 | 2
COc1cccc(/C=C2\Oc3cc(OCC(=O)N4CCC[C@H]4C(=O)O)ccc3C2=O)c1 | 2 | 36* | . | -4 | -12 | 1
S=c1[nH]nc(-c2ccccc2)n1N=Cc1cccc(Br)c1 | . | . | -2 | . | . | .
COc1ccc(-c2cc(=O)oc3c(C)c(OCC(=O)N[C@@H](Cc4ccc(O)cc4)C(=O)O)ccc23)cc1 | 1 | 21 | . | -13 | -3 | 1
Cc1c(C)c2c(OCC(=O)N[C@@H](Cc3ccccc3)C(=O)O)cc3c(c2oc1=O)CCC(C)(C)O3 | 0 | 38* | . | -5 | -4 | +
Nc1nonc1-n1nnc(C(=O)NN=Cc2ccc(F)cc2)c1-c1ccc2c(c1)OCO2 | . | . | 1 | . | . | .
O=C(NCc1ccccc1)c1ccc(=O)oc1 | -3 | 104* | 4 | -1 | -3 | 0
N=c1c(C(=O)NC2CCCC2)cc2c(=O)n3ccccc3nc2n1C1CCCC1 | -1 | 14 | 10 | -2 | 1 | 123*
CCN(CC)C1=CC2=CC(=C(C#N)C#N)CCC2CC1 (configuration not stated) | -1 | 11 | i | 1 | 4 | -6

Screening results deposited in PubChem BioAssay by several laboratories.
